Compounds with a hit are over-represented: about 2.4% of the library has one in this group of screens.
TGFb SMAD3 inh: TGF-b pathway inhibition. 410,000 compounds, 1.2% hits. Potency, µM (top dose mostly 46.1 µM), for the others: at the top dose activity, negative = inhibition, most hits filed as inhibitors. AID 588855. HepG2 CAGA-GFP TGF-b/SMAD3 reporter, GFP fluorescence, 18 h; TGF-beta stimulated, 500 pg/mL final; also: % is scaled to controls: 0 for no effect and ±100 for the full control effect; nearly all actives have a fitted effect of over 65% in size
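HEPG2 CAGA-GFP reporter cells (1000/well, DMEM with 1% FBS) received compounds, then recombinant TGF-beta at 500 pg/mL final for 18 hours at 37 degrees C. Per-cell GFP summed per well was normalised to unstimulated and stimulated DMSO controls before curve fitting.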
ATXN2 expr inh: inhibitors of ATXN2 expression | HEK-293 ATXN2-luciferase reporter, luminescence, 24 h | Potency, µM (doses to about 57 µM), without a hit: top-dose activity change, negative = inhibition, usual class: inhibitors | AID 1745845 | 360,000 compounds, 0.72% hits; also: % is scaled to controls: 0 for no effect and ±100 for the full control effect; nearly all actives have a fitted effect of over 55% in size
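ATXN2-luciferase reporter cells (luciferase flanked by upstream and downstream ATXN2 gene portions) were treated 24 h at 37 °C with compounds at up to 57 uM. SteadyGlo luminescence gave expression; GF-AFC fluorescence gave viability.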
HepG2 tox: kills HepG2 cells in TGF-b inhibitor counter-screen; HepG2 CAGA-GFP viability, ATP luminescence, 18 h; Potency, µM (highest dose often 46.1 µM), without a hit: top-dose activity change, negative = cytotoxicity, actives largely listed as cytotoxic; 410,000 compounds, 0.76% hits
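CellTiter-Glo luminescence gave cytotoxicity after 18 hours at 37 degrees C. The cells were HepG2 CAGA-GFP in 1% FBS DMEM, stimulated with 500 pg/mL TGF-beta after compound addition. %Activity was normalised to no-cell wells (complete cell-killing) and DMSO (no toxicity), and curves were fitted and classified.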
S2 tox: viability counter-screen for ATXN expression inhibitors. 400,000 compounds, 0.49% hits. Potency, µM (series often up to 56.7 µM), hits mostly cytotoxic. S2 cells (HEK-293 line with an ATXN2-luciferase reporter) viability, CellTiter-Fluor protease fluorescence, 24 h; also: nearly all actives have a fitted effect of over 40% in size
Anesthetic bind: candidate novel general anesthetic via apoferritin binding; P02791; 350,000 compounds, 0.074% hits; Potency, µM (highest dose often 77.5 µM), without a hit: at the top dose activity change, negative = displacement, most hits filed as inhibitors; apoferritin/1-aminoanthracene competitive binding, fluorescence; AID 485281; also: % is scaled to controls: 0 for no effect and ±100 for the full control effect; nearly all actives have a fitted effect of over 20% in size
Target sequence (P02791 2-175 limits assumed): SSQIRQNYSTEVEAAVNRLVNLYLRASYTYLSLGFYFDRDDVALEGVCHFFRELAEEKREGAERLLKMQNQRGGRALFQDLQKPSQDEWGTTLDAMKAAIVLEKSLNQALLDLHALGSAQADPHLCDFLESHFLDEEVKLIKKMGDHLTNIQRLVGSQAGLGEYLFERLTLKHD
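Horse-spleen apoferritin (10 uM) was mixed with 50% saturated 1-aminoanthracene in PBS, exposed to compounds for 10 min at room temperature, and read for fluorescence (ex 380 nm, em 535 nm). Competitive displacement was fitted with a four-parameter Hill equation.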
Numbers without * were called inactive; i = inactive; ? = inconclusive; . = no result given; ! = a repeat was not active. Calls follow the shape of the dose curve; as a rule, active = well fitted curve in the direction sought with a large enough effect; inconclusive = small, poorly fitted or top-dose-only effect, or another doubt; inactive = no such curve, though single readings can be large; an effect the other way counts as inactive or inconclusive. Potency is read from the fitted curve at half-maximal effect.

SMILES	TGFb SMAD3 inh	ATXN2 expr inh	HepG2 tox	S2 tox	Anesthetic bind
CC(C)CC(=O)Nc1n[nH]c2c1CN(C(=O)C1CCN(C)CC1)C2(C)C	.	1.1µM*	.	.	.
COc1ccccc1NC(=S)NCCC(c1ccccc1)c1ccccc1	13µM*	.	-14%	i	71%
O=C(c1cc2cc(F)ccc2[nH]1)N1CCN(c2cccc(Cl)c2)CC1	8%	9%	-3%	i	2%
CCOC(=O)N1CCN(c2ncnc3c2cnn3-c2ccc(Cl)cc2)CC1	.	.	.	.	9%
COc1ccc(OC)c(Nc2c3ccccc3nc3ccccc23)c1	13µM*	11µM*	-27%	14µM*	-3%
CCOC(=O)c1cccc(NC(=O)Cn2c(=O)c3cccn3c3ccccc32)c1	-14%	.	5%	.	-4%
O=C(CCN1C(=O)c2ccccc2C1=O)Oc1ccc2ccccc2c1	27%	0%	5%	i	-10%
Cc1cccc(OCc2nc(CC(=O)Nc3ccc(C)cc3C)cs2)c1	-9%	?	-25%	?	4%
CN(C)CCCN(C(=O)CCOc1ccccc1)c1nc2c(F)cccc2s1	?	-32%	11µM*	.	-9%
CC(C)OP(=O)(OC(C)C)/C(C=O)=N\Nc1ccc([N+](=O)[O-])cc1	?	.	-81%	28µM*	-19%
Cc1ccc(Cc2c(-c3ccc(F)cc3)nc3c(C)cc(Br)cn23)cc1	13µM*	-17%	-62%	?	.
Cc1ccsc1/C=C/C1=Cc2c(sc(NC(=O)CSc3n[nH]c(N)n3)c2C#N)C(C)(C)C1	10µM*	?	13µM*	i	?
CN1CCC(COc2cnc(-c3cccc(Cn4nc(-c5cccc(C#N)c5)ccc4=O)c3)nc2)CC1	.	-24%	.	.	.
CN(C)CC(C)(O)c1ccc2c(c1)CN(Cc1cnn(-c3ccccc3)c1)CCO2 (stereo not drawn)	.	.	.	i	.
COc1ccc(CN2CCCC(n3cc(C(=O)N4CCCCC4)nn3)C2)c(OC)c1OC (stereo not drawn)	.	.	.	i	.
c1coc(CNc2nc(NCc3ccco3)c3ccccc3n2)c1	0.71µM*	.	-12%	.	.
COc1ccc(/C=C/C(=O)Nc2ccccc2C(=O)O)cc1OC	-5%	?	-18%	i	2%
O=C(NC1CCNCC1)c1[nH]ncc1NC(=O)c1c(Cl)cccc1Cl	.	0.39µM*	.	.	.
Cc1cccc(-c2[nH]c(C(C)(C)C)nc2-c2ccc3nccnc3c2)n1	.	27µM*	.	.	.
O=C1OCCC1Sc1nnc(-c2ccc(Cl)cc2Cl)o1 (stereo not drawn)	?	6.3µM*	-34%	i	3%
C/C(=N\Nc1ncnc2sc(C)c(C)c12)c1ccccn1	-8%	0.28µM*	-88%	?	-7%
Cc1nc(SCC(=O)Nc2cccc(Cl)c2)n[nH]1	15%	2%	2%	i	-2%
CC(=O)c1cccc(-c2ccnc3c2CC(C(=O)Nc2ccc(Cl)c(C(F)(F)F)c2)O3)c1 (stereo not drawn)	13µM*	0%	-23%	?	.
NC(COCc1ccccc1)c1csc(Nc2ncccn2)n1 (stereo not drawn)	0%	6%	-1%	i	.
O=C(O)c1cccc(Nc2ccc([N+](=O)[O-])c3nonc23)c1	3%	5%	6%	16µM*	-1%
SMILES	TGFb SMAD3 inh	ATXN2 expr inh	HepG2 tox	S2 tox	Anesthetic bind
CCN1CCN(c2ccc(S(=O)(=O)N3CCOCC3)cc2NC(=O)C2CCC(C(C)(C)C)CC2)CC1 (stereo not drawn)	?	.	20µM*	i	.
Cc1cccc(-n2c(Cc3ccccc3)nnc2SCc2nc(-c3cccs3)no2)c1	13µM*	?	-52%	?	-2%
C/C(CC(=O)Nc1ccc(Cl)c(C(F)(F)F)c1)=N\NC(=O)c1cccc(O)c1	-5%	0%	-2%	i	?
CCCCNc1c(-c2ccc(OC)c(SC3CCCCC3)c2)nc2cnccn12	?	?	11µM*	.	.
Cn1c(N)c(C(=O)COC(=O)Cc2ccc(Cl)cc2)c(=O)n(C)c1=O	-8%	1%	-3%	i	.
COC(=O)c1ccc(Cn2nc(-c3ccc(C)cc3)ccc2=O)cc1	-5%	-3%	-23%	i	?
Cc1cc(OCCCN2CCC(C(O)(c3ccccc3)c3ccccc3)CC2)ccc1Br	.	32µM*	.	22µM*	.
Cc1ccc(NCc2ccccc2O)cc1	-9%	31%	1%	?	?
Cc1ccc(-c2cc(C(=O)N/N=C/c3c[nH]c4ccccc34)n[nH]2)o1	36%	.	-8%	?	0%
Cc1ccc(Oc2ccc(NC(=O)Cn3ccsc3=N)cc2)cc1	?	?	-84%	?	13µM*
Cc1occc1-c1nnc(-c2cc([N+](=O)[O-])cc([N+](=O)[O-])c2)o1	?	22%	-25%	?	22µM*
Cc1nn(CC(=O)N/N=C/c2cccs2)c(C)c1[N+](=O)[O-]	3%	-3%	4%	i	4%
COc1ccc(CCN=Cc2c(C)[nH]n(-c3ccc([N+](=O)[O-])cc3)c2=O)cc1OC	5%	2%	-10%	i	-2%
O=C(N/C(=C/C=C/c1ccccc1)C(=O)N1CCCCC1)c1ccc([N+](=O)[O-])cc1	?	2%	2%	1.5µM*	-6%
O=C1CCSC2(C(=O)N(Cc3ccc(F)cc3)c3ccccc32)N1c1cccc(F)c1 (stereo not drawn)	13µM*	.	-50%	.	-11%
C/C=C/C(=O)[C@@H](C)[C@@H](/C=C/C[Si](C)(C)C)c1ccccc1	-9%	.	4%	.	-15%
COc1cc(/C=N/NC(=O)/C(=C/c2ccccc2)CCO)ccc1O	-4%	3%	16%	?	6%
COc1ccc(OCc2cccc(C(=O)Nc3cc(C)on3)c2)cc1	?	2.2µM*	-12%	i	-20%
COc1ccc(C)cc1NC(=O)NC1CC(=O)N(c2ccc3c(c2)OCCO3)C1 (stereo not drawn)	-21%	.	11µM*	i	.
Cc1nc2cc(NC(=O)[C@@H]3C[C@@H](Sc4ccccn4)CN3Cc3cccc(Cl)c3)ccc2s1	.	.	.	i	.
CC(C)(C)OC(=O)COc1cc(OCC(=O)OC(C)(C)C)c2c(=O)cc(-c3ccccc3)oc2c1	?	20µM*	-88%	20µM*	?
Cc1ccc(-c2cn3nc(C)c(C)nc3n2)cc1	14%	6.3µM*	-30%	.	499%
COc1ccc(CN(C)CC(O)COC(c2ccc(OC)cc2)c2ccc(OC)cc2)cc1 (stereo not drawn)	?	-4%	22µM*	i	-11%
COc1ccc2sc(-c3ccc(N(C)C)cc3)c(C#CC(C)(C)O)c2c1	-24%	8%	-27%	.	.
Cc1ccc(Nc2c3c(nc4ccccc24)CCC3)cc1F	?	0%	-56%	28µM*	?
O=C(COC(=O)CCc1ccccc1)Nc1cc(S(=O)(=O)N2CCOCC2)ccc1N1CCCC1	7%	-2%	1%	i	-5%
CC(=O)C[C@H]1c2cc(C(F)(F)F)ccc2S(=O)(=O)N1C1CCCCC1	11µM*	-5%	-16%	i	.

Bioassay records deposited in PubChem BioAssay by National Center for Advancing Translational Sciences (NCATS).
